Experimental data as given in PubChem BioAssay (NCATS).
Values joined by “and” are separate entries in the source; they are usually repeats but may differ in a detail not shown here. Equal entries are not always repeated. Results filed as inconclusive are left out. Active and inactive are the calls of the source. Unless noted, the call rests on the fitted dose curve; in most records, active means well fitted inhibition curve with a large enough effect; inconclusive means small, poorly fitted or top-dose-only effect; inactive means flat fitted curve, though single readings scatter.

Target: Retinoic acid receptor RXR-alpha (Homo sapiens) (UniProt P19793)
Assay: qHTS assay for small molecule antagonists of retinoid X receptor alpha signaling (AID 588546; active means well fitted inhibition curve with a large enough effect in the signal ratio, with a control signal flat, not every such curve was filed as active; the % refers to the signal ratio; further: potency means the concentration at half of the fitted maximal effect;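 on max response: cells stimulated with 9-cis-retinoic acid as agonist; on the % scale 0 is the no-effect control and ±100 the full control effect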)
Settings: HEK293T RXRa-UAS-bla, beta-lactamase ratio, antagonist mode
Method in brief: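 Beta-lactamase reporter inhibition, read as CCF4 fluorescence ratio (ex 405, em 460/530 nm) after 2 h at RT. HEK293T UAS-bla cells, 2500/well, were stimulated with 9-cis-RA at 500 or 100 nM final alongside test compound for 18 h at 37 C.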

Chain of Retinoic acid receptor RXR-alpha (Homo sapiens) (P19793 whole entry, looked up): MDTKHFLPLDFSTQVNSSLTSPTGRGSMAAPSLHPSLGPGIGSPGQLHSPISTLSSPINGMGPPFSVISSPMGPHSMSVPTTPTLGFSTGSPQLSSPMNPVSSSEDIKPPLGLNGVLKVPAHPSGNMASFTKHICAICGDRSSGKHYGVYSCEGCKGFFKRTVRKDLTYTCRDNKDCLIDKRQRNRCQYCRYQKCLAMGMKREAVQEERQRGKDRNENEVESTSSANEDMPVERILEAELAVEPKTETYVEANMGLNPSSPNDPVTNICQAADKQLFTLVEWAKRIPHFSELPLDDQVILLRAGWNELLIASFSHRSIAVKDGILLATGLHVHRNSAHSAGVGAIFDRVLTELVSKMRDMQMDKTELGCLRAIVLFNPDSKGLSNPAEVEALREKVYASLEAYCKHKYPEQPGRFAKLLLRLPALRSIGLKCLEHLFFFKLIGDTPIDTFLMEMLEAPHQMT

Compound | max response | Potency
CN(C)c1ccc(C2(c3ccc(N(C)C)cc3)OC(=O)c3cc(N(C)C)ccc32)cc1 | 32.7% (inactive) | 
Cc1cc(Nc2ccc(O)cc2)ccc1N | 21.4% (inactive) | 
C=C(C)c1ccccc1 | -3.16% (inactive) | 
Cc1ccc(S(=O)(=O)Oc2ccc(N=Nc3ccc(-c4ccc(N=Nc5c(O)ccc6cc(S(=O)(=O)O)cc(S(=O)(=O)O)c56)c(C)c4)cc3C)cc2)cc1 | 14.7% (inactive) | 
O=C1OC2(c3cc(Br)c(O)c(Br)c3Oc3c2cc(Br)c(O)c3Br)c2c(Cl)c(Cl)c(Cl)c(Cl)c21 | 7.11% (inactive) | 
ClC1=C(Cl)C(Cl)(Cl)C(Cl)=C1Cl | -8.53% (inactive) and -12% (inactive) | 
O=C1OC(O)C(C(Cl)Cl)=C1Cl (stereo not drawn) | -25.5% (inactive) | 
CCC(C)Nc1ccc(NC(C)CC)cc1 (stereo not drawn) |  | 28.2 µM (active)
O=C=Nc1ccc(Cc2ccc(N=C=O)cc2)cc1 | 9.21% (inactive) and 0.991% (inactive) | 

Target: Thyroid hormone receptor beta (Homo sapiens) (UniProt P10828)
Assay: qHTS assay for small molecule antagonists of thyroid hormone receptor beta signaling (AID 588547; active means well fitted inhibition curve with a large enough effect in the signal ratio, with a control signal flat, not every such curve was filed as active; the % refers to the signal ratio;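 further: cells stimulated with 0.4 nM T3 agonist during compound exposure; on the % scale 0 is the no-effect control and ±100 the full control effect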)
Settings: TR-UAS-bla HEK293, beta-lactamase ratio, antagonist mode, 18 h
Method in brief: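 TR-UAS-bla GripTite HEK293 cells in 2% charcoal/dextran FBS medium were preincubated 4 h at 37 C, given compound (0.59 nM to 92 uM) plus 0.4 nM T3 (final) for 18 h, then CCF4 for 2 h at RT; Hill fit gave IC50.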

Chain of Thyroid hormone receptor beta (Homo sapiens) (P10828 whole entry, looked up): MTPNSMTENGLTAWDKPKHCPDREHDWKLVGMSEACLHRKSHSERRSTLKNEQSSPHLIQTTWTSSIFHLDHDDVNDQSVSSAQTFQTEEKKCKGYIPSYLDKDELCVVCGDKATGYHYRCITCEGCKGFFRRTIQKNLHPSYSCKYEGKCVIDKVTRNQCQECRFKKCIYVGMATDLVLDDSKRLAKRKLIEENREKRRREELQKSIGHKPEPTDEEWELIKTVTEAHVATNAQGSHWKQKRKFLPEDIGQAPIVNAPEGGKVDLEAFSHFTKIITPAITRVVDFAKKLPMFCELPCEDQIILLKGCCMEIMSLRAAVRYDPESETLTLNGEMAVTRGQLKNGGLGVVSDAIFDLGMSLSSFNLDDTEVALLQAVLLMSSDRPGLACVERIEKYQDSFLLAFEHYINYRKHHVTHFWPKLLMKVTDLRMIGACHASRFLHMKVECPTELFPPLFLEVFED

Compound | activity change % (negative = inhibition)
CN(C)c1ccc(C2(c3ccc(N(C)C)cc3)OC(=O)c3cc(N(C)C)ccc32)cc1 | 12.5% (inactive)
Cc1cc(Nc2ccc(O)cc2)ccc1N | -8.81% (inactive)
CO[C@H]1/C=C/O[C@@]2(C)Oc3c(C)c(O)c4c(O)c(c5c(c4c3C2=O)NC2(CCN(CC(C)C)CC2)N=5)=NC(=O)/C(C)=C\C=C\[C@H](C)[C@H](O)[C@@H](C)[C@@H](O)[C@@H](C)[C@H](OC(C)=O)[C@@H]1C | 5.09% (inactive)
C=C(C)c1ccccc1 | 2.47% (inactive)
Cc1ccc(S(=O)(=O)Oc2ccc(N=Nc3ccc(-c4ccc(N=Nc5c(O)ccc6cc(S(=O)(=O)O)cc(S(=O)(=O)O)c56)c(C)c4)cc3C)cc2)cc1 | 6.13% (inactive)
O=C1OC2(c3cc(Br)c(O)c(Br)c3Oc3c2cc(Br)c(O)c3Br)c2c(Cl)c(Cl)c(Cl)c(Cl)c21 | 2.12% (inactive)
ClC1=C(Cl)C(Cl)(Cl)C(Cl)=C1Cl | -17.2% (inactive) and -1.82% (inactive)
O=C=Nc1ccc(Cc2ccc(N=C=O)cc2)cc1 | -3.37% (inactive) and 10% (inactive)
O=Cc1ccc(Cl)c(Cl)c1 | 11% (inactive)

Target: Voltage-gated inwardly rectifying potassium channel KCNH2 (Homo sapiens) (UniProt Q12809)
Assay: qHTS Assay for Small Molecule Inhibitors of the Human hERG Channel Activity (AID 588834);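 further: lower thallium flux fluorescence means stronger hERG block; nearly all actives have a fitted effect of over 50% in size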; further: potency means the concentration at half of the fitted maximal effect
Settings: U2OS BacMam hERG, FluxOR thallium flux fluorescence; series mostly up to 92.2 µM
Method in brief: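 hERG-BacMam U2OS, 2000 cells/well; 0.7X FluxOR loading 1 hr RT dark; cpd ~10 min 37 °C; stim buffer; FDSS fluorescence 2 min @ 1 s; AC50 Hill fit.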

Chain of Voltage-gated inwardly rectifying potassium channel KCNH2 (Homo sapiens) (Q12809 whole entry, looked up): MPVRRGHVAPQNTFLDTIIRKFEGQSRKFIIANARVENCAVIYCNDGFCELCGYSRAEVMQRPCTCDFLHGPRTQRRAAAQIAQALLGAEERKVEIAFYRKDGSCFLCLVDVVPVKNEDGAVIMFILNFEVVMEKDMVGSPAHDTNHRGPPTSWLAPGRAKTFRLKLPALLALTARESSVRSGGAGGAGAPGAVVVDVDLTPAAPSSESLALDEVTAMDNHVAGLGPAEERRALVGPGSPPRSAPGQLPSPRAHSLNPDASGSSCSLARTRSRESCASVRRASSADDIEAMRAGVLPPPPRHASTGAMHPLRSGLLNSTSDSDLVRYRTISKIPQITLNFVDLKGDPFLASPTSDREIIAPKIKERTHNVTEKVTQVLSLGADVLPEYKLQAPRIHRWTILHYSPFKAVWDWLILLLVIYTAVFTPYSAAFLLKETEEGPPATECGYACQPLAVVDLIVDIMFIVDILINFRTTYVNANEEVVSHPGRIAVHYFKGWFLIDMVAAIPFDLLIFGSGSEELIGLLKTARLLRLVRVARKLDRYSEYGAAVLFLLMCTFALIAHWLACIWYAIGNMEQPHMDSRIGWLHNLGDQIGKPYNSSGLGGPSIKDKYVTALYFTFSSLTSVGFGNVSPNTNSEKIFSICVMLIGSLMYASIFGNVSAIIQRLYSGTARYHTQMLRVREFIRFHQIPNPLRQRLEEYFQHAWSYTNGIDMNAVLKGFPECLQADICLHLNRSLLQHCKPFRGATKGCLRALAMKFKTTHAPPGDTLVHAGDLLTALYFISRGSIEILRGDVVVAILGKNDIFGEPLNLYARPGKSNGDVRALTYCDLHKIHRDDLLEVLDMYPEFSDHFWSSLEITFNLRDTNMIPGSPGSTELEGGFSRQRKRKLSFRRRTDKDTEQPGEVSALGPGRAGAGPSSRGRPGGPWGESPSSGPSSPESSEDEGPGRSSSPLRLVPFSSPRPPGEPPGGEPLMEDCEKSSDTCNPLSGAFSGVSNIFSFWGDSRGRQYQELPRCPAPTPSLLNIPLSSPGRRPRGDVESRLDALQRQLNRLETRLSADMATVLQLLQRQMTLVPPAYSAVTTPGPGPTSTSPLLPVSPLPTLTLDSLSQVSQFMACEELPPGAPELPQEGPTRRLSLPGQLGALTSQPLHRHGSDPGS

Compound | Potency
Oc1ccc2cc(SSc3ccc4cc(O)ccc4c3)ccc2c1 | 44.7 µM (active)
Nc1ccc2cc3ccccc3cc2c1 | 5.01 µM (active)
Cc1cc(Nc2ccc(O)cc2)ccc1N | inactive
CO[C@H]1/C=C/O[C@@]2(C)Oc3c(C)c(O)c4c(O)c(c5c(c4c3C2=O)NC2(CCN(CC(C)C)CC2)N=5)=NC(=O)/C(C)=C\C=C\[C@H](C)[C@H](O)[C@@H](C)[C@@H](O)[C@@H](C)[C@H](OC(C)=O)[C@@H]1C | inactive
Cc1cc(O)c(C(C)(C)C)cc1Sc1cc(C(C)(C)C)c(O)cc1C | 39.8 µM (active)
C=C(C)c1ccccc1 | inactive
Cc1ccc(S(=O)(=O)Oc2ccc(N=Nc3ccc(-c4ccc(N=Nc5c(O)ccc6cc(S(=O)(=O)O)cc(S(=O)(=O)O)c56)c(C)c4)cc3C)cc2)cc1 | inactive
O=C1OC2(c3cc(Br)c(O)c(Br)c3Oc3c2cc(Br)c(O)c3Br)c2c(Cl)c(Cl)c(Cl)c(Cl)c21 | 3.98 µM (active)
c1cc(OCC2CO2)cc(OCC2CO2)c1 (stereo not drawn) | inactive
C=CC(=O)OCCOCCOC(=O)C=C | inactive
C/C=C1\C(=O)C[C@H]2[C@@H]3CCC4=CC(=O)CC[C@]4(C)[C@H]3CC[C@]12C | 35.5 µM (active)
O=C1OC(O)C(C(Cl)Cl)=C1Cl (stereo not drawn) | inactive
CNc1ccc(O)cc1 | inactive
CCC(C)Nc1ccc(NC(C)CC)cc1 (stereo not drawn) | 14.1 µM (active)
c1ccc2c(c1)ccc1cc3c(ccc4ccccc43)cc12 | inactive
c1ccc2c(c1)-c1cccc3c1c-2cc1ccccc13 | inactive
O=Cc1ccc(Cl)c(Cl)c1 | inactive

Tested on: not listed separately
Assay: qHTS assay for small molecule agonists of the antioxidant response element (ARE) signaling pathway (AID 651741; active means well fitted activation curve with a large enough effect in the signal ratio; the % refers to the signal ratio; further: potency means the concentration at half of the fitted maximal effect; on activation: % of control where 0% means no effect)
Settings: HepG2 ARE-bla reporter, beta-lactamase FRET ratio, 16 h; series mostly up to 96 µM
Method in brief: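 ARE-bla HepG2 cells (beta-lactamase reporter under ARE control) were plated at 2,000 cells/well, preincubated 5 h at 37 C/5% CO2, then treated with DMSO-dissolved compounds for 16 h at 37 C; LiveBLAzer B/G FRET substrate added, fluorescence read after 2 h at room temperature.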

Compound | Potency
Oc1ccc2cc(SSc3ccc4cc(O)ccc4c3)ccc2c1 | 13.3 µM (active)
Nc1ccc2cc3ccccc3cc2c1 | 2.37 µM (active)
O=C1OC2(c3cc(Br)c(O)c(Br)c3Oc3c2cc(Br)c(O)c3Br)c2c(Cl)c(Cl)c(Cl)c(Cl)c21 | 66.8 µM (active)
C=CC(=O)OCCOCCOC(=O)C=C | 47.3 µM (active)
C/C=C1\C(=O)C[C@H]2[C@@H]3CCC4=CC(=O)CC[C@]4(C)[C@H]3CC[C@]12C | 2.98 µM (active)
O=C1OC(O)C(C(Cl)Cl)=C1Cl (stereo not drawn) | 29.8 µM (active)
CNc1ccc(O)cc1 | 13.3 µM (active)
O=C=Nc1ccc(Cc2ccc(N=C=O)cc2)cc1 | inactive

Tested on: not listed separately
Assay: qHTS assay for small molecule activators of the p53 signaling pathway (AID 651743; active means well fitted activation curve with a large enough effect in the signal ratio, not every such curve was filed as active; the % refers to the signal ratio; further: potency means the concentration at half of the fitted maximal effect; on activation: % of control where 0% means no effect)
Settings: HCT-116 p53RE-bla, beta-lactamase FRET ratio, 16 h; activation: hits give high values
Method in brief: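 p53RE-bla HCT-116 cells with a stably integrated beta-lactamase reporter under p53 response elements were plated, rested 5 hours at 37 C/5% CO2, then exposed to compounds in DMSO for 16 hours at 37 C. LiveBLAzer B/G FRET substrate was read after 2 hours at room temperature.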

Compound | Potency | activation
CN(C)c1ccc(C2(c3ccc(N(C)C)cc3)OC(=O)c3cc(N(C)C)ccc32)cc1 | 50.1 µM (active) | 
CO[C@H]1/C=C/O[C@@]2(C)Oc3c(C)c(O)c4c(O)c(c5c(c4c3C2=O)NC2(CCN(CC(C)C)CC2)N=5)=NC(=O)/C(C)=C\C=C\[C@H](C)[C@H](O)[C@@H](C)[C@@H](O)[C@@H](C)[C@H](OC(C)=O)[C@@H]1C |  | -4.17% (inactive)
C=C(C)c1ccccc1 |  | -1.34% (inactive)
Cc1ccc(S(=O)(=O)Oc2ccc(N=Nc3ccc(-c4ccc(N=Nc5c(O)ccc6cc(S(=O)(=O)O)cc(S(=O)(=O)O)c56)c(C)c4)cc3C)cc2)cc1 |  | 1.02% (inactive)
C=CC(=O)OCCOCCOC(=O)C=C |  | 2.89% (inactive)
O=C1OC(O)C(C(Cl)Cl)=C1Cl (stereo not drawn) |  | -1.76% (inactive)
CNc1ccc(O)cc1 |  | -13.4% (inactive)
CC(=O)Nc1ccc(C(=O)CCl)cc1 | 31.6 µM (active) | 
O=C=Nc1ccc(Cc2ccc(N=C=O)cc2)cc1 |  | 6.25% (inactive) and 1.32% (inactive)
O=Cc1ccc(Cl)c(Cl)c1 |  | -1.08% (inactive)
